{"source": "paper PMC8384837", "about": "“Expanding the binding specificity for RNA recognition by a PUF domain”", "test_in_all_cases": "yeast three-hybrid, YBZ-1, SC-Leu-His + 0.5 mM 3-AT, 4 days", "conditions_in_all_cases": "tags: N-Gal4 AD-HA kept; label: inside an RPR1-promoter hybrid RNA with tandem MS2 sites; ssRNA", "key": {"PUM1 PUF domain R1-RAV": {"target": "PUM1 PUF domain R1-RAV (Homo sapiens, UniProt Q14671 828-1176, S863R;R864A;Q867V)", "sequence (Q14671 828-1176 S863R/R864A/Q867V)": "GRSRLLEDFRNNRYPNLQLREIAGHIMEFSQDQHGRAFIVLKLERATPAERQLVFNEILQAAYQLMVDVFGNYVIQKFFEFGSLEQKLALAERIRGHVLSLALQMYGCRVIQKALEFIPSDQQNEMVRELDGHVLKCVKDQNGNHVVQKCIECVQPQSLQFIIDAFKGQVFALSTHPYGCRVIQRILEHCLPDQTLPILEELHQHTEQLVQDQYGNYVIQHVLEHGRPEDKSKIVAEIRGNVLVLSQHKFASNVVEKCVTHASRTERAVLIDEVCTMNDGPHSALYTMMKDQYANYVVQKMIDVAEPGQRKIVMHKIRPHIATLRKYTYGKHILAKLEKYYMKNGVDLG", "procedure,_shortened": "(§1)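 Pumilio-1 PUF domain libraries, randomized at the three base-contacting residues of each repeat, were co-expressed with matching RNA elements from a centromeric plasmid in strain YBZ-1, which carries a LexA–MS2 coat fusion and a HIS3 reporter. Transformants grew for four days on SC-Leu (input) or on SC-Leu-His + 0.5 mM 3-AT (selection), and the repeat regions were PCR-amplified and Illumina-sequenced. The interaction score is the log change in variant frequency from input to selection. That logarithm is base 2, with a pseudocount of 1 where a variant was absent.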"}, "PUM1 PUF domain R1-GWR": {"target": "PUM1 PUF domain R1-GWR (Homo sapiens, UniProt Q14671 828-1176, S863G;R864W;Q867R)", "sequence (Q14671 828-1176 S863G/R864W/Q867R)": "as the sequence (Q14671 828-1176 S863R/R864A/Q867V) above, with R36G, A37W, V40R counted along it", "procedure,_shortened": "as §1"}, "PUM1 PUF domain R7-SHP": {"target": "PUM1 PUF domain R7-SHP (Homo sapiens, UniProt Q14671 828-1176, N1080H;E1083P)", "sequence (Q14671 828-1176 N1080H/E1083P)": "as the sequence (Q14671 828-1176 S863R/R864A/Q867V) above, with R36S, A37R, V40Q, N253H, E256P counted along it", "procedure,_shortened": "as §1"}, "PUM1 PUF domain R3-RMR": {"target": "PUM1 PUF domain R3-RMR (Homo sapiens, UniProt Q14671 828-1176, C935R;R936M;Q939R)", "sequence (Q14671 828-1176 C935R/R936M/Q939R)": "as the sequence (Q14671 828-1176 S863R/R864A/Q867V) above, with R36S, A37R, V40Q, C108R, R109M, Q112R counted along it", "procedure,_shortened": "as §1"}, "PUM1 PUF domain R3-LYV": {"target": "PUM1 PUF domain R3-LYV (Homo sapiens, UniProt Q14671 828-1176, C935L;R936Y;Q939V)", "sequence (Q14671 828-1176 C935L/R936Y/Q939V)": "as the sequence (Q14671 828-1176 S863R/R864A/Q867V) above, with R36S, A37R, V40Q, C108L, R109Y, Q112V counted along it", "procedure,_shortened": "as §1"}, "PUM1 PUF domain R5-KGC": {"target": "PUM1 PUF domain R5-KGC (Homo sapiens, UniProt Q14671 828-1176, C1007K;R1008G;Q1011C)", "sequence (Q14671 828-1176 C1007K/R1008G/Q1011C)": "as the sequence (Q14671 828-1176 S863R/R864A/Q867V) above, with R36S, A37R, V40Q, C180K, R181G, Q184C counted along it", "procedure,_shortened": "as §1"}, "PUM1 PUF domain R5-RPN": {"target": "PUM1 PUF domain R5-RPN (Homo sapiens, UniProt Q14671 828-1176, C1007R;R1008P;Q1011N)", "sequence (Q14671 828-1176 C1007R/R1008P/Q1011N)": "as the sequence (Q14671 828-1176 S863R/R864A/Q867V) above, with R36S, A37R, V40Q, C180R, R181P, Q184N counted along it", "procedure,_shortened": "as §1"}, "PUM1 PUF domain R5-KTS": {"target": "PUM1 PUF domain R5-KTS (Homo sapiens, UniProt Q14671 828-1176, C1007K;R1008T;Q1011S)", "sequence (Q14671 828-1176 C1007K/R1008T/Q1011S)": "as the sequence (Q14671 828-1176 S863R/R864A/Q867V) above, with R36S, A37R, V40Q, C180K, R181T, Q184S counted along it", "procedure,_shortened": "as §1"}, "PUM1 PUF domain R3-NSL": {"target": "PUM1 PUF domain R3-NSL (Homo sapiens, UniProt Q14671 828-1176, C935N;R936S;Q939L)", "sequence (Q14671 828-1176 C935N/R936S/Q939L)": "as the sequence (Q14671 828-1176 S863R/R864A/Q867V) above, with R36S, A37R, V40Q, C108N, R109S, Q112L counted along it", "procedure,_shortened": "as §1"}, "PUM1 PUF domain R7-GWD": {"target": "PUM1 PUF domain R7-GWD (Homo sapiens, UniProt Q14671 828-1176, S1079G;N1080W;E1083D)", "sequence (Q14671 828-1176 S1079G/N1080W/E1083D)": "as the sequence (Q14671 828-1176 S863R/R864A/Q867V) above, with R36S, A37R, V40Q, S252G, N253W, E256D counted along it", "procedure,_shortened": "as §1"}}}
{"sequence": "GGCUAGAACUAGUGGAUCCCCCGGCGCCCGGCGGCUCGAGCCCGGGUAAGUGUAAAUCGUCUGCAUGCCGCCGGGCGCCAUGCCUGCAGGUCGACUCUAGAAAACAUG", "values": [{"measurement": "binding signal", "setting": "PUM1 PUF domain R1-RAV", "value": "0.85 log2 enrichment (interaction score)"}, {"measurement": "binding signal", "setting": "PUM1 PUF domain R1-GWR", "value": "7.05 log2 enrichment (interaction score)"}]}
{"sequence": "GGCUAGAACUAGUGGAUCCCCCGGCGCCCGGCGGCUCGAGCCCGGGUAAGUCUAAAUAGUCUGCAUGCCGCCGGGCGCCAUGCCUGCAGGUCGACUCUAGAAAACAUG", "values": [{"measurement": "binding signal", "setting": "PUM1 PUF domain R7-SHP", "value": "3.63 log2 enrichment (interaction score)"}]}
{"sequence": "GGCUAGAACUAGUGGAUCCCCCGGCGCCCGGCGGCUCGAGCCCGGGUAAGUGUAAGUAGUCUGCAUGCCGCCGGGCGCCAUGCCUGCAGGUCGACUCUAGAAAACAUG", "values": [{"measurement": "binding signal", "setting": "PUM1 PUF domain R3-RMR", "value": "1.31 log2 enrichment (interaction score)"}, {"measurement": "binding signal", "setting": "PUM1 PUF domain R3-LYV", "value": "4.97 log2 enrichment (interaction score)"}]}
{"sequence": "GGCUAGAACUAGUGGAUCCCCCGGCGCCCGGCGGCUCGAGCCCGGGUAAGUGUUAAUAGUCUGCAUGCCGCCGGGCGCCAUGCCUGCAGGUCGACUCUAGAAAACAUG", "values": [{"measurement": "binding signal", "setting": "PUM1 PUF domain R5-KGC", "value": "3.36 log2 enrichment (interaction score)"}, {"measurement": "binding signal", "setting": "PUM1 PUF domain R5-RPN", "value": "3.03 log2 enrichment (interaction score)"}, {"measurement": "binding signal", "setting": "PUM1 PUF domain R5-KTS", "value": "1.52 log2 enrichment (interaction score)"}]}
{"sequence": "GGCUAGAACUAGUGGAUCCCCCGGCGCCCGGCGGCUCGAGCCCGGGUAAGUGUCAAUAGUCUGCAUGCCGCCGGGCGCCAUGCCUGCAGGUCGACUCUAGAAAACAUG", "values": [{"measurement": "binding signal", "setting": "PUM1 PUF domain R5-KTS", "value": "2.89 log2 enrichment (interaction score)"}]}
{"sequence": "GGCUAGAACUAGUGGAUCCCCCGGCGCCCGGCGGCUCGAGCCCGGGUAAGUGUAAAUAGUCUGCAUGCCGCCGGGCGCCAUGCCUGCAGGUCGACUCUAGAAAACAUG", "values": [{"measurement": "binding signal", "setting": "PUM1 PUF domain R3-NSL", "value": "2.4 log2 enrichment (interaction score)"}, {"measurement": "binding signal", "setting": "PUM1 PUF domain R5-KGC", "value": "1.52 log2 enrichment (interaction score)"}, {"measurement": "binding signal", "setting": "PUM1 PUF domain R7-GWD", "value": "2.68 log2 enrichment (interaction score)"}, {"measurement": "binding signal", "setting": "PUM1 PUF domain R3-LYV", "value": "4.4 log2 enrichment (interaction score)"}]}
{"sequence": "GGCUAGAACUAGUGGAUCCCCCGGCGCCCGGCGGCUCGAGCCCGGGUAAGUGUAAAUUGUCUGCAUGCCGCCGGGCGCCAUGCCUGCAGGUCGACUCUAGAAAACAUG", "values": [{"measurement": "binding signal", "setting": "PUM1 PUF domain R1-RAV", "value": "2.63 log2 enrichment (interaction score)"}, {"measurement": "binding signal", "setting": "PUM1 PUF domain R1-GWR", "value": "4.28 log2 enrichment (interaction score)"}]}
{"sequence": "GGCUAGAACUAGUGGAUCCCCCGGCGCCCGGCGGCUCGAGCCCGGGUAAGUGUAAUUAGUCUGCAUGCCGCCGGGCGCCAUGCCUGCAGGUCGACUCUAGAAAACAUG", "values": [{"measurement": "binding signal", "setting": "PUM1 PUF domain R3-RMR", "value": "4.19 log2 enrichment (interaction score)"}, {"measurement": "binding signal", "setting": "PUM1 PUF domain R3-LYV", "value": "5.79 log2 enrichment (interaction score)"}]}
